We go through 4 compounds from PubChem BioAssay.

A short description of assay [1]: yeast TOR pathway RPL19A-GFP modulators, primary screen, cell-based, S. cerevisiae, multiplex flow cytometry (AID 1862; in the data active = percent of DMSO control GFP below about 86%;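 also: lower values mimic rapamycin by blocking the RPL19A rise seen in DMSO cells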). Conditions: S. cerevisiae RPL19A-GFP strain, flow cytometry fluorescence, 3 h; at 10 µM; stronger effect = lower value.
A short description of assay [2]: modulators of MEP2-GFP levels in yeast, primary screen, S. cerevisiae, multiplex flow cytometry (AID 1867;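 active = GFP response, as percent of the DMSO control, above the screen-wide mean plus 3 SD, about 139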;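 also: median GFP channel fluorescence of barcode-gated MEP2-GFP cells measured by flow cytometry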). Conditions: S. cerevisiae MEP2-GFP strain, 3 h, at 10 µM, stronger effect = higher value, 100% means same as DMSO wells.
The nature of assay [3]: modulators of CIT2-GFP expression in yeast, primary screen, S. cerevisiae, GFP fusion, multiplex flow cytometry (AID 1870).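 Also: barcoded CIT2-GFP strain pooled with four other GFP strains with rapamycin as positive control; median GFP fluorescence per well over plate mean of DMSO wells so 100% = DMSO.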 Conditions: 3 h, at 10 µM, stronger effect = higher value.
Assay [4] in a line: modulators of LAP4-GFP expression in yeast, primary screen, S. cerevisiae, multiplex flow cytometry (AID 1873;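 active = GFP signal, as percent of the solvent control, above the screen mean plus 3 SD, about 149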). Conditions: 3 h, at 10 µM, stronger effect = higher value.
Assay [5] can be described thus: modulators of AGP1-GFP expression in yeast TOR pathway, primary screen, cell-based, multiplex flow cytometry, S. cerevisiae (AID 1887;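 active = GFP signal above the screen-wide mean plus 3 SD, that is over about 124.5% of the solvent control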;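 also: AGP1-GFP fusion strain of S. cerevisiae within a five-strain barcoded multiplex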). To be noted: 3 h, at 10 µM, stronger effect = higher value.
Assay [6] is described as follows: inhibitors of CD8+ T cell-vesicle binding, pilot screen, LFA-1/ICAM-1 modulator project, MLPCN validation set, flow cytometry (AID 2523;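 active = response below a set limit, under 55% cells CD8-positive and vesicle-bound, and CD8 cells' 90th-percentile brightness under 279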;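 as to vesicle binding response: mean PE anti-B7-1 fluorescence of CD8+ cells relative to row control; 100% = QL9-loaded vesicles with DMSO vehicle in the same plate row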). Conditions: 2C mouse CD8+ T cells, at 7 µM, stronger effect = lower value; double positive events: measured here: CD8+/vesicle+ event percentage.
Assay [7] deals with Integrin beta-1 (Homo sapiens) + Integrin alpha-4 (Homo sapiens) (UniProt P13612+P05556). The assay is described as follows: inhibition of HUTS-21 binding to VLA-4, pilot screen, VLA-4 allosteric modulator project, U937 cells, HUTS-21 mAb, flow cytometry, validation set (AID 2674;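 active = inhibition above 50%, about 3 SD of the validation set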;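 also: antibody binding induced by the VLA-4 ligand LDV present at three times its Kd; 0% = LDV ligand with antibody and no compound and 100% = antibody without LDV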). To be noted: HUTS-21 LIBS mAb binding, at 6.7 µM, stronger effect = higher value, binding induced by LDV ligand.
Chain of Integrin beta-1 (Homo sapiens) + Integrin alpha-4 (Homo sapiens) (P05556 whole entry, looked up): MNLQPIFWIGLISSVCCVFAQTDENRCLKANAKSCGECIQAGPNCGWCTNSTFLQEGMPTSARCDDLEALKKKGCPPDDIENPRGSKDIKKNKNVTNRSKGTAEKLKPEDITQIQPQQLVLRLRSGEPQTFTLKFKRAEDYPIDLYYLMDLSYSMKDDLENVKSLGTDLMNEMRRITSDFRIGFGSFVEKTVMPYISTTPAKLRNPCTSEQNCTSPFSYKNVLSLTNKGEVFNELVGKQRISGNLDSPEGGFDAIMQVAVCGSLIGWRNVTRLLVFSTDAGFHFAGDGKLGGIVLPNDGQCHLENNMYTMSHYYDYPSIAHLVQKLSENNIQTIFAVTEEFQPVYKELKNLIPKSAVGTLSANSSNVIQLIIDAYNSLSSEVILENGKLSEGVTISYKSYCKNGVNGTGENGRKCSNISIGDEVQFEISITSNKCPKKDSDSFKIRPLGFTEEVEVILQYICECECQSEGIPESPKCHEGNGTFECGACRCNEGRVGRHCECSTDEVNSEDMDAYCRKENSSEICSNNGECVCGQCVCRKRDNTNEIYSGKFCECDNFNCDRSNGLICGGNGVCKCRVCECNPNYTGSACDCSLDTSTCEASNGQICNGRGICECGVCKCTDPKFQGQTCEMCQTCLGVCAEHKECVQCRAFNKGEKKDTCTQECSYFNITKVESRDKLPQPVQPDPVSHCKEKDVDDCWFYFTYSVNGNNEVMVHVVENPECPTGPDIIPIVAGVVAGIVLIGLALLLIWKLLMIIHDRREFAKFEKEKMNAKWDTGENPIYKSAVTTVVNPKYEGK
Chain of Integrin beta-1 (Homo sapiens) + Integrin alpha-4 (Homo sapiens) (P13612 whole entry, looked up): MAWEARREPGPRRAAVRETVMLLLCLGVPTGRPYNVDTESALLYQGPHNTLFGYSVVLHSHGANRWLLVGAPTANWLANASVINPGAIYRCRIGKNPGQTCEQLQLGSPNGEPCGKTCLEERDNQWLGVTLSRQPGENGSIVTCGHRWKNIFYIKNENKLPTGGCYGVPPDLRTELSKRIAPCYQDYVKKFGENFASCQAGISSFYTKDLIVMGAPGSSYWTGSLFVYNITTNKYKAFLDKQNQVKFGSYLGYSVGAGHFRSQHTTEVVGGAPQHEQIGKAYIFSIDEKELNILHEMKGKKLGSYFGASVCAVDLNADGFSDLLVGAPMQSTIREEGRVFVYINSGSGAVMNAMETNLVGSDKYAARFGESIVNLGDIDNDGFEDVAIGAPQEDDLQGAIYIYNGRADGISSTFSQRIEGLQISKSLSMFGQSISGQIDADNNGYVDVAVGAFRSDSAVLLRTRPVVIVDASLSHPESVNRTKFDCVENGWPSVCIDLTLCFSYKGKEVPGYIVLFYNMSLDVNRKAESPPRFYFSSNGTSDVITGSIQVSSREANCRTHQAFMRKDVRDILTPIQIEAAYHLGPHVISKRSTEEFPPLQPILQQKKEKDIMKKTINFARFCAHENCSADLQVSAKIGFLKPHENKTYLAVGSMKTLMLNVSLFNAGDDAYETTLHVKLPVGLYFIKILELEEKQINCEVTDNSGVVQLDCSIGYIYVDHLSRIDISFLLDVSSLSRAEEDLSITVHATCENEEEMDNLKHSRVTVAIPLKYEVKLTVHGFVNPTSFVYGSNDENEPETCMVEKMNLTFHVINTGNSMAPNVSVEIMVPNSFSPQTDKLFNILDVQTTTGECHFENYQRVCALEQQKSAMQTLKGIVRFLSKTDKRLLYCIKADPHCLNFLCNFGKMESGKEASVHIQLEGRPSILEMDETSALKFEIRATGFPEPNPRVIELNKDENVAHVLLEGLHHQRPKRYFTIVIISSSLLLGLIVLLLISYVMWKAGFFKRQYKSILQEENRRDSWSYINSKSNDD

Assay [8] can be described thus: superoxide lowering in aged yeast cells, pilot screen, validation compound set (AID 2706;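 active = superoxide response below 65% of plate, a cut near 3 SD across the whole screen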;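 also: yeast exposed to compound for one week at 30 degrees C before staining; 100% = mean of all compound wells on the same plate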). Conditions: S. cerevisiae aging, superoxide DHE fluorescence; at 10 µM; stronger effect = lower value.
The target of assay [9] is Beta-adrenergic receptor kinase 1 (Homo sapiens) (UniProt P25098). The experiment in a line: GRK2 binders displacing RNA aptamer, biochemical, validation, human GRK2, bead flow cytometry (AID 488806;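 active = aptamer binding inhibition above 30%, about 3 SD of noise from non-fluorescent compounds; inactive = inhibition at or below 30%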). Conditions: bead-bound GRK2, FAM-aptamer displacement, at 10 µM, stronger effect = higher value.
Chain of Beta-adrenergic receptor kinase 1 (Homo sapiens) (P25098 whole entry, looked up): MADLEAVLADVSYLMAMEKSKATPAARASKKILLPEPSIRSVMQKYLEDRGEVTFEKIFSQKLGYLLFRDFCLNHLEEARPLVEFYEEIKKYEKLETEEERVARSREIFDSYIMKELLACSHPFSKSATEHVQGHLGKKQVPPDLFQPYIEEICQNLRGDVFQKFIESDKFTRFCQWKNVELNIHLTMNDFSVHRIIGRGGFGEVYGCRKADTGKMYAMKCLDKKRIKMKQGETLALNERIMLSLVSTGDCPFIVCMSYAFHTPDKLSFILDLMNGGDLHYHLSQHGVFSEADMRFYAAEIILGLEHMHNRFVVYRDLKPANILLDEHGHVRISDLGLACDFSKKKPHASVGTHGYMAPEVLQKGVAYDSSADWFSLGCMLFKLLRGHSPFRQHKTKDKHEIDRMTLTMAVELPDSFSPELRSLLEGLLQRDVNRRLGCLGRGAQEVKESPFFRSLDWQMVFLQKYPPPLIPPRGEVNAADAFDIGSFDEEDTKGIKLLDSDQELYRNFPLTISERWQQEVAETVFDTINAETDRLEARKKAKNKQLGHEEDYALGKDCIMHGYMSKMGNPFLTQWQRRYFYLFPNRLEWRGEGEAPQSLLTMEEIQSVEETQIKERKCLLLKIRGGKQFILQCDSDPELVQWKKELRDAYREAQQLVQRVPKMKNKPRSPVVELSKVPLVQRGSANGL
Assay [10] has as its target Beta-2 adrenergic receptor (Homo sapiens) (UniProt P07550). The assay is described as follows: beta2AR agonists driving receptor internalization, pilot screen, cell-based, FAP fluorogen, flow cytometry, validation set (AID 504459;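 active = percent response above 42, roughly 3 SD of non-fluorescent test compounds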;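 also: agonist-driven loss of surface beta2AR via internalization measured by FAP dye flow cytometry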). Conditions: Am2.2-beta2AR cells, FAP surface receptor flow cytometry; at 10 µM; stronger effect = higher value.
Assay [11] deals with AP-2 complex subunit beta (Homo sapiens) (UniProt P63010). The assay is described as follows: inhibitors of arrestin peptide binding to AP2, pilot screen, biochemical, validation set, GST-AP2 beads, flow cytometry (AID 504541;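 active = inhibition above 54%, about 3 SD of non-fluorescent compounds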;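 also: AP2 carries R879A mutation and is captured from E. coli lysate; bead-bound FITC arrestin peptide fluorescence measuring arrestin peptide binding to AP2; 0% = DMSO wells and 100% = excess unlabeled arrestin peptide control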). To be noted: FITC arrestin peptide, at 10 µM, stronger effect = higher value, AP2 beta2 appendage fragment, R879A mutant.
Chain of AP-2 complex subunit beta (Homo sapiens) (P63010 whole entry, looked up, the tested form may be a part, one chain of several): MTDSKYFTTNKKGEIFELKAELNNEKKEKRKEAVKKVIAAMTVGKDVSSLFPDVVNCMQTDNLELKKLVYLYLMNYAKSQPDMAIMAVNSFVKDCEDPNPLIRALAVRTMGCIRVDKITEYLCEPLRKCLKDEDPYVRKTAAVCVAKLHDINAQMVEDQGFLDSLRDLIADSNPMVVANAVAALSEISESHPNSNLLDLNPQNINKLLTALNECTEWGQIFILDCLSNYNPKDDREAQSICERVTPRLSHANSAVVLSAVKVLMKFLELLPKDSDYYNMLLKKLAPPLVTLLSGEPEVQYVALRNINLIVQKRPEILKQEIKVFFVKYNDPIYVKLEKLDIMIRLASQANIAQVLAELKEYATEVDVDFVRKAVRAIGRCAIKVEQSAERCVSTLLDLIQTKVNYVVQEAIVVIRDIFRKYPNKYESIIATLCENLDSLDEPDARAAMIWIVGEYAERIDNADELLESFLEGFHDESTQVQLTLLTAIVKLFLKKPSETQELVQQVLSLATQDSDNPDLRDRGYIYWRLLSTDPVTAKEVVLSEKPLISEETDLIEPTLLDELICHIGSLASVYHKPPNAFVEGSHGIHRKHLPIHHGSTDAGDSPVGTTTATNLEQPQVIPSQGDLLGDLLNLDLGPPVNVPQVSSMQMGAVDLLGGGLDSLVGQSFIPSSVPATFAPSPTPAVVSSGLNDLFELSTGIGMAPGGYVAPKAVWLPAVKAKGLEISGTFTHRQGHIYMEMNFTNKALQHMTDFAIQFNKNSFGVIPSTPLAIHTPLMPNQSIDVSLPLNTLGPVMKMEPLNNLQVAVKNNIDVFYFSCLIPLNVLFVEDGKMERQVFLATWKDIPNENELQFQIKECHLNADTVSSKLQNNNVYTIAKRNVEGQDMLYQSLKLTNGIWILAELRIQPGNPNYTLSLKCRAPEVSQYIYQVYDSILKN
Assay [12] in a line: yeast V-ATPase proton transport modulators, S. cerevisiae, pHLuorin, HTS validation (AID 504600; in the data active = response above about 15%;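 also: plate controls were DMSO for no effect and reference compound for full effect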). To be noted: S. cerevisiae pHLuorin cytosolic pH, at 10 µM, stronger effect = higher value.
Assay [13] relates to anti-desmoglein-3 scFv antibody binding to human DSG3. The assay is described as follows: inhibitors of anti-DSG3 scFv binding to DSG3, pilot screen, biochemical, validation compound set, bead-based, flow cytometry (AID 588368;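 active = binding below the plate cutoff, the plate median minus 3 SD, with a reading above zero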;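 also: signal is the median channel fluorescence of bead-bound GFP antibody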). To be noted: Protein G beads, DSG3-Fc, scFv-GFP binding, at 10 µM, stronger effect = lower value.
A short description of assay [14]: inhibitors of fungal efflux pumps CDR1, CDR2, MDR1, pilot screen, validation compound set, multiplex, phenotypic (AID 588506;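 active = efflux inhibition above 0.42, the validation set average plus 4 SD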;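 also: Nile Red retained in cells so higher fluorescence means more efflux inhibition; 0 = negative control wells and 1 = enniatin B 25 µM full block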). To be noted: S. cerevisiae pump-expressing triplex, Nile Red efflux flow cytometry; at 10 µM; stronger effect = higher value; the pumps come from Candida albicans.
For assay [15], the target named is ATP-binding cassette sub-family B member 6 (Homo sapiens) (UniProt Q9NP58). The assay is described as follows: ABCB6 transporter inhibitors, pilot screen, K562-ABCB6 cells, flow cytometry, validation set (AID 588550;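 active = inhibition above the screen-wide mean plus 3 SD, about 51%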;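 also: 0% = DMSO wells and 100% = benzethonium chloride 70 µM positive control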). Conditions: K562-ABCB6 porphyrin accumulation, 1 h, at 10 µM, stronger effect = higher value.
Chain of ATP-binding cassette sub-family B member 6 (Homo sapiens) (Q9NP58 whole entry, looked up): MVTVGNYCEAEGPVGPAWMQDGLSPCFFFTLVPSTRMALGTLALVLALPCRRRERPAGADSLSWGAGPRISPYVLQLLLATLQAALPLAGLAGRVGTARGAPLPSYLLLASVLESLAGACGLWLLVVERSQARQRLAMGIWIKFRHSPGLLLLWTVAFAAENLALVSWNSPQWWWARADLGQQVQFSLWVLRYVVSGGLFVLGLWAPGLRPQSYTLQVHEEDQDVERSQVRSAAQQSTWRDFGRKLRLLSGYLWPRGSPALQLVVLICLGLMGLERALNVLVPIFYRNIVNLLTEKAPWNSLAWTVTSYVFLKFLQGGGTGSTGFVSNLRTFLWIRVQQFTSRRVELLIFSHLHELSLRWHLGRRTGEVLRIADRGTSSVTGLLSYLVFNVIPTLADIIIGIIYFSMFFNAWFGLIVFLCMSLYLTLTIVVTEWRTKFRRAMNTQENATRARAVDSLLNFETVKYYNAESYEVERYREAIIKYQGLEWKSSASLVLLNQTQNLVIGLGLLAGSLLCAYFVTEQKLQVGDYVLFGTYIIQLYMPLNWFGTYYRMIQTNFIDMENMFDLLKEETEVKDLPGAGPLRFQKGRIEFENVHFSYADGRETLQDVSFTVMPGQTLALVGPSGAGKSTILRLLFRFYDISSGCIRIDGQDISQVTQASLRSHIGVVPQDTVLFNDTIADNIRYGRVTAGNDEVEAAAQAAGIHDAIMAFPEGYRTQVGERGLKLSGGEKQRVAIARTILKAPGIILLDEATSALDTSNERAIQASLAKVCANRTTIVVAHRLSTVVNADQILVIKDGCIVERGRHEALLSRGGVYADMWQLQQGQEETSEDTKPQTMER
Assay [16] is described as follows: promoters of myeloid differentiation in arrested cells, primary screen, cell-based, GFP/MAC1 double positive, flow cytometry, validation set (AID 588685;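 active = differentiation response of at least 50%, scaled between solvent and reference control, from cells with both markers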;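 also: compound exposure lasts four days before antibody staining and flow analysis; 0% = DMSO wells and 100% = 5 µM fulvestrant positive control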). Conditions: ER-HoxA9 marrow cells, stronger effect = higher value, normalized: vehicle 0, fulvestrant 100.

Records with an inconclusive call do not appear. Calls of active or inactive are those of the source.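 The calls were made as follows, unless noted: active = percent response above a set limit, the screen-wide mean plus 3 SD (cut at about 130% in these data); inactive = the rest.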

Chain of Beta-2 adrenergic receptor (Homo sapiens) (P07550 whole entry, looked up): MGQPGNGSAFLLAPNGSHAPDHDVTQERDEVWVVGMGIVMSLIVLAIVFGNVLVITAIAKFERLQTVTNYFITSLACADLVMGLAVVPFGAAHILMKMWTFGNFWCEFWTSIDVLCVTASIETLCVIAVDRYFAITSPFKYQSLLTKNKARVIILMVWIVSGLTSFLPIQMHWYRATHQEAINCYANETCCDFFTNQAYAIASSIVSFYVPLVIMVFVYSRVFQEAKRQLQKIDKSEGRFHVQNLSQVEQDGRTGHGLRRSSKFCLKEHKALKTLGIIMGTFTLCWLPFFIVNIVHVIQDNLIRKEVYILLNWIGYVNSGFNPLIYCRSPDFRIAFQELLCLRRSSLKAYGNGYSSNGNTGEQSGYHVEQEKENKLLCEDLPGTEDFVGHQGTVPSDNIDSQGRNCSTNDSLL

In the case of `CN(C)CCCN1c2ccccc2Sc2ccc(C(F)(F)F)cc21`, the percent of DMSO control GFP in assay [1] is 99% (inactive). The GFP response vs DMSO is 106% (inactive) in [2] and 115% (inactive) in assay [4]. The percent response of DMSO control in [3] is 99% (inactive). Moreover, in assay [5], the GFP response, % of DMSO was 113% (inactive). For the same compound, the double positive events in [6] turned out to be 60.5%. Further, the vesicle binding response in assay [6] was 196% (inactive). Also, the inhibition in [7] is 53.4% (active); in [11], 29.2% (inactive); in [15], 6% (inactive). The superoxide response (% of plate) in [8] was 88.6% (inactive). Also, the aptamer binding inhibition in [9] is -7% (inactive). Further, the response is 26.6% (inactive) in assay [10] and -0.19% (inactive) in [12]. For the same compound, the binding (% of control) in assay [13] was 101% (inactive). For the same compound, the efflux inhibition (fraction of control) in assay [14] was 0.25 (inactive). The differentiation response in assay [16] was -18.8% (inactive).

As to `CCOc1ccc(C(NC(C)=O)c2ccc(OC)c(OC)c2)cc1` (stereo not drawn), the percent of DMSO control GFP in assay [1] was 99.8% (inactive). For the same compound, the GFP response vs DMSO was 104% (inactive) in [2] and 101% (inactive) in assay [4]. In [3], the percent response of DMSO control was 99.3% (inactive). In addition, the GFP response, % of DMSO in [5] was 100% (inactive). For the same compound, in assay [6], the double positive events came out at 58.9%. For the same compound, the vesicle binding response in [6] was 28% (inactive). Moreover, the results for the inhibition in assay [7], in assay [11] and in [15] were -20.4% (inactive), -21.1% (inactive) and 8% (inactive), respectively. The superoxide response (% of plate) in assay [8] was 107% (inactive). Further, in assay [9], the aptamer binding inhibition was 5% (inactive). Moreover, the response in assay [10] is -0.66% (inactive); in assay [12], -0.46% (inactive). Moreover, the binding (% of control) in assay [13] is 99.2% (inactive). Further, the efflux inhibition (fraction of control) in assay [14] is -0.63 (inactive). In addition, in assay [16], the differentiation response is 0% (inactive).

Regarding `CC12CCC(C(=O)NCc3ccccn3)(OC1=O)C2(C)C` (stereo not drawn), the percent of DMSO control GFP in [1] is 102% (inactive). The results for the GFP response vs DMSO in assay [2] and in assay [4] were 103% (inactive) and 98% (inactive), respectively. Moreover, the percent response of DMSO control in assay [3] was 103% (inactive). In addition, in assay [5], the GFP response, % of DMSO was 103% (inactive). Also, in assay [6], the double positive events came to 61.8%. The vesicle binding response in assay [6] is 167% (inactive). Moreover, the inhibition is 1.59% (inactive) in assay [7], 6.09% (inactive) in assay [11] and 33% (inactive) in assay [15]. Further, the superoxide response (% of plate) in [8] is 92.4% (inactive). Besides, the aptamer binding inhibition in assay [9] is 0% (inactive). Further, the response in assay [10] was -3.72% (inactive); in assay [12], -2.31% (inactive). For the same compound, the binding (% of control) in [13] was 104% (inactive). Moreover, the efflux inhibition (fraction of control) in assay [14] was -0.24 (inactive). Further, in [16], the differentiation response is 5.67% (inactive).

`COC(=O)c1ccc(C(=O)OC)c(NC(=O)C(C)C)c1`: the percent of DMSO control GFP in assay [1] is 97.8% (inactive). The results for the GFP response vs DMSO in assay [2] and in assay [4] were 102% (inactive) and 138% (inactive), respectively. In addition, the percent response of DMSO control in assay [3] was 102% (inactive). Besides, the GFP response, % of DMSO in assay [5] was 112% (inactive). In assay [6], this compound gave a double positive events of 63.1%. The vesicle binding response in assay [6] was 204% (inactive). The inhibition was -72.7% (inactive) in [7], -9.41% (inactive) in assay [11] and -3% (inactive) in assay [15]. Further, the superoxide response (% of plate) in assay [8] was 100% (inactive). Moreover, the aptamer binding inhibition in assay [9] is 0% (inactive). Further, the response in [10] was -13.3% (inactive); in [12] it was 0.33% (inactive). Moreover, in [13], the binding (% of control) was 97.1% (inactive). Moreover, the efflux inhibition (fraction of control) in assay [14] was 0 (inactive). Besides, in assay [16], the differentiation response was 0.92% (inactive).
